# Inconclusive results are not listed. A call without a number means that no potency is given here. Active and inactive are the calls of the source. Calls come from the whole dose curve; as a rule, active = well fitted inhibition curve with a large enough effect; inconclusive = small, poorly fitted or top-dose-only effect; inactive = no such curve, though single readings can be large or run the other way. Non-standard residues stand in square brackets, D forms with d. Residues, ends and D or L forms follow the SMILES beside them. *: point of attachment. Nva = CCC[C@H](N)C(=O)O; Cbz = O=C(OCc1ccccc1)*
# Test: NS1 protein of Zika virus - qHTS assay to identify small molecule inhibitors in human HEK 293 cells (AID 1347053); note: nearly all actives have a fitted effect of over 55% in size
# Conditions: HEK293 ZIKV MR766 infection, NS1 TR-FRET, 24 h; series mostly up to 46.1 µM
# Excerpt: National Center for Advancing Translational Sciences [NCATS]
# Johns Hopkins University School of Medicine
# The non-structural 1 (NS1) protein of zika virus is known to associate with the viral replication complex. This cell-based TR-FRET ZIKV NS-1 assay measures the increased NS-1 protein in human HEK 293 cells after a 24-hour Zika virus infection by a TR-FRET assay readout. A decrease in the Time-resolved fluorescence energy transfer (TR-FRET) signal in this assay by small molecule treatment indicates an inhibitory effect of the small molecule on the expression of Zika virus NS1 correlating with Zika virus replication.
# HEK 293 cells were cultured in EMEM (ATCC, Cat. # 30-2003) medium with 10% fetal bovine serum (GE healthcare Life Sciences, Cat. # SH30071.03), and 1% Pen/Strep (Gibco, Cat. # 15140-122). Cells were seeded in the assay plate and incubated at 37 C with 5% CO2 for 20 hours. Compounds were added to cells and incubated for one hour before addition of ZIKV MR766 strain solution to cells (MOI = 0.5). After an incubation at 37 C for 24 hours, the reagent mixture of TR-FRET ZIKV NS1 assay using two anti-ZIKV NS1 antibodies was added to assay plates. The TR-FRET signals in assay plates were measured using an Envision plate reader (PerkinElmer). Data were normalized by using the cell-containing wells without ZIKV as a negative control (0% NS-1) and wells containing ZIKV infected cells as a positive control (100% NS-1 level).
# Potency is the fitted concentration of half-maximal effect.
row,Structure (SMILES),Potency
1,Nc1nc(=O)n([C@H]2CSC(CO)O2)cc1F (stereo not given in full),inactive
2,CCCCCCCCc1ccc(CCC(N)(CO)CO)cc1,9350 nM (active)
3,CCCCCCCCCCCC(CC1OC(=O)C1CCCCCC)OC(=O)C(CC(C)C)NC=O (stereo not given),inactive
4,N#Cc1c(C2CCNCC2)cc(-c2c(O)cccc2OCC2CC2)nc1N,inactive
5,CC(C=CC(=O)NO)=C[C@@H](C)C(=O)c1ccc(N(C)C)cc1,inactive
6,COc1ccc(Nc2nccc(NCCO)n2)cc1,inactive
7,CCC[C@@H](C=O)NC(=O)[C@H](CC(C)C)NC(=O)[C@H](CC(C)C)NC(=O)OCc1ccccc1 (Cbz-Leu-Leu-[Nva]-aldehyde),3320 nM (active)
8,CC[C@H]1OC(=O)[C@H](C)[C@@H](O[C@H]2C[C@@](C)(OC)[C@@H](O)[C@H](C)O2)[C@H](C)[C@@H](O[C@@H]2O[C@@H](C)C[C@H](N(C)C)[C@@H]2O)[C@](C)(O)C[C@@H](C)C(=O)[C@H](C)[C@@H](O)[C@]1(C)O,inactive
9,CC[C@H](CC[C@@H](C)[C@H]1CC[C@H]2[C@@H]3CC=C4C[C@@H](O)CC[C@]4(C)[C@@H]3CC[C@]12C)C(C)C,inactive
10,COc1cccc2c1C(=O)c1c(O)c3c(c(O)c1C2=O)C[C@@](O)(C(=O)CO)C[C@@H]3O[C@H]1C[C@H](N)[C@@H](O)[C@H](C)O1,296 nM (active)
11,CC(C)C[C@@H](C=O)NC(=O)[C@H](CC(C)C)NC(=O)[C@H](CC(C)C)NC(=O)OCc1ccccc1 (Cbz-Leu-Leu-Leu-aldehyde),1660 nM (active)
12,CC(=O)O[C@]1(C(C)=O)CC[C@H]2[C@@H]3C=C(C)C4=CC(=O)CC[C@]4(C)[C@@H]3CC[C@@]21C,inactive
13,C#C[C@]1(O)CC[C@@H]2[C@@H]3CCC4=CC(=O)CC[C@@H]4[C@H]3CC[C@@]21CC,inactive
14,O=C(CCCCCCC(=O)Nc1cccnc1)NO,inactive
15,O=C(NC1CC1)c1cccc(-c2ccc3c(NC(=O)C4CC4)n[nH]c3c2)c1,inactive
16,C=CC(=O)Nc1cccc(Nc2nc(NC3CCC(N(C)C)CC3)nc3c2ncn3C(C)C)c1 (stereo not given),11800 nM (active)
17,CC(Oc1ccc(O)cc1)(P(=O)(O)O)P(=O)(O)O,inactive
18,CC(=O)SCC(Cc1ccccc1)C(=O)NCC(=O)OCc1ccccc1 (stereo not given),inactive
19,CCC[C@H]1C[C@H](C(=O)N[C@@H]([C@@H]2O[C@@H](SC)[C@@H](O)[C@@H](O)[C@@H]2O)[C@H](C)Cl)N(C)C1,inactive
20,C[C@H](O)[C@@H]1C(=O)N2C(C(=O)O)=C(S[C@@H]3CN[C@H](CNS(N)(=O)=O)C3)[C@@H](C)[C@@H]12,inactive

row,Structure (SMILES),Potency
1,CC(=O)O[C@H]1C[C@@H]2CC[C@H]3[C@H]4C[C@H]([N+]5(C)CCCCC5)[C@@H](OC(C)=O)[C@@]4(C)CC[C@@H]3[C@@]2(C)C[C@H]1N1CCCCC1,inactive
2,CC(C)(C)[N+]([O-])=Cc1ccc(S(=O)(=O)O)cc1S(=O)(=O)O,inactive
3,C[C@H](NC(=O)[C@@H](O)c1cc(F)cc(F)c1)C(=O)N[C@@H]1C(=O)N(C)c2ccccc2-c2ccccc21,inactive
4,COc1cc2ncnc(Nc3cccc(Br)c3)c2cc1OC,inactive
5,COc1cc(C[C@@H](CO)[C@H](CO)Cc2ccc(O)c(OC)c2)ccc1O,inactive
6,OCCNC1CCCc2c1[nH]c1ccc(-c3ccccc3)cc21 (stereo not given),20900 nM (active)
7,Cc1cncc2cccc(S(=O)(=O)N3CCCN(C(=O)CN)C[C@@H]3C)c12,inactive
8,N#Cc1cc(NC(=O)Nc2nnc(-c3ccncc3)s2)ccc1-c1cn[nH]c1,inactive
9,O=C(Nc1ccc(Oc2ccnc3[nH]ccc23)c(F)c1)c1cccn(-c2ccc(F)cc2)c1=O,inactive
10,CC(C)OC(=O)[C@H](C)N[P@](=O)(OC[C@H]1O[C@@H](n2ccc(=O)[nH]c2=O)[C@](C)(F)[C@H]1O)Oc1ccccc1,inactive
11,C[C@@H]1C(=O)O[C@H]2CC34[C@H]5C[C@@H](C(C)(C)C)C36[C@H](OC(=O)[C@@H]6O)O[C@@]4(C(=O)O5)[C@]21O (stereo not given in full),inactive
12,CC(C)C[C@H](NC(=O)[C@@H](NC(=O)c1cccc(-c2ccccc2)n1)[C@@H](C)O)B(O)O,132 nM (active)
13,C[C@H](NC(=O)Cc1cc(F)cc(F)c1)C(=O)N[C@H](C(=O)OC(C)(C)C)c1ccccc1,inactive
14,CCc1cc(C(C)=NOCc2ccc(C3CCCCC3)c(C(F)(F)F)c2)ccc1CN1CC(C(=O)O)C1,inactive
15,CN(C)c1ccc(C(=O)NCCCCCCC(=O)NO)cc1,inactive
16,COc1cc(OC)c(C=CS(=O)(=O)Cc2ccc(OC)c(NCC(=O)O)c2)c(OC)c1,469 nM (active)
17,C[C@H](CCC(=O)O)[C@H]1CC[C@H]2[C@@H]3[C@H](O)C[C@@H]4C[C@H](O)CC[C@]4(C)[C@@H]3CC[C@]12C,inactive
18,CC[C@H]1OC(=O)[C@H](C)[C@@H](O[C@H]2C[C@@](C)(OC)[C@@H](O)[C@H](C)O2)[C@H](C)[C@@H](O[C@@H]2O[C@H](C)C[C@H](N(C)C)[C@@H]2O)[C@](C)(OC)C[C@@H](C)C(=O)[C@H](C)[C@@H](O)[C@]1(C)O,inactive
19,CC(=O)NC(CS)C(=O)O (stereo not given),inactive
20,O=C1CSC(=O)N1C(CCc1ccncc1)COc1ccc(-c2cccc([N+](=O)[O-])c2)cc1 (stereo not given),inactive

# — PubChem BioAssay (NCATS)
